Screening data from PubChem BioAssay.
TEAD-YAP inh – TEAD-YAP interaction inhibition, primary screen, TEAD-YAP interaction inhibitor project, luminescence, HEK-TIYL cells; TEAD-Gal4/YAP UAS-luciferase luminescence; inhibition, % at 9.12 µM; 640,000 compounds, 1.4% hits; AID 1259422, 2018; in the data active means inhibition above about 32%;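 further: 0% = median of test compound wells and 100% = reference inhibitor wells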
FBW7 activator – FBW7 E3 ligase activators, primary screen, biochemical, AlphaScreen, human. F-box/WD repeat-containing protein 7 (Homo sapiens), Q969H0. AlphaScreen FBW7–phospho-cyclin E peptide binding, activator screen. normalized activity (activation), % at 26.1 µM. 650,000 compounds, 0.13% hits; in the data active means normalized activity above about 1.9%;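 further: purified mutant Fbw7 with reduced substrate affinity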
GPR151 activ – activators of human GPR151, primary screen, cell-based, PathHunter beta-arrestin, luminescence. PathHunter beta-arrestin GPR151 cells. activation, % at 11.2 µM. AID 1508602, 2020. 650,000 compounds, 1% hits; in the data active means activation above about 4.9%;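 further: 0% = median of compound wells and 100% = cells with positive control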
MITF primary – MITF inhibitors, primary screen, biochemical, AlphaScreen, human. AID 1259374, 2018. inhibition, % at 2.6 µM. AlphaScreen MITF homodimerization, bead proximity signal. Microphthalmia-associated transcription factor (Homo sapiens), O75030. 650,000 compounds, 0.91% hits; in the data active means inhibition above about 50%;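 further: 0% = vehicle wells with protein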
Target sequence (O75030 whole entry, looked up): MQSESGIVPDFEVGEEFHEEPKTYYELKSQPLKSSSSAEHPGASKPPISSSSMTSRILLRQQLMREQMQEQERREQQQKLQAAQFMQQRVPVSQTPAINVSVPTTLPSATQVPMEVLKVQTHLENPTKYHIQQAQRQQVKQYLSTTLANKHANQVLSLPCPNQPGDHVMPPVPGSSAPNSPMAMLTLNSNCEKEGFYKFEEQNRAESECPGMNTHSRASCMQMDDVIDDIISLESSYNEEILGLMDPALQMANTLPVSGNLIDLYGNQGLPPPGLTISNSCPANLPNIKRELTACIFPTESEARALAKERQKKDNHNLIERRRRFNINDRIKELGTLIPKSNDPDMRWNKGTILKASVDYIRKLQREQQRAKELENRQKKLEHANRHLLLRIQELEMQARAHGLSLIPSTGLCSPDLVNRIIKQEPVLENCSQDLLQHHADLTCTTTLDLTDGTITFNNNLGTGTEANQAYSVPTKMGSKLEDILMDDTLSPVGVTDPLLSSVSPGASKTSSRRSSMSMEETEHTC
The depositor's hits bear a star. Most compounds without a hit are left out; they make up all but 3.5% or so of the library.

O=C(Nc1ccc(Oc2cccnc2)cc1)C1CCN(Cc2cc3ccccc3o2)CC1 was read as TEAD-YAP inh 44*, FBW7 activator 0, GPR151 activ -1 and MITF primary 12.
CCC(C)c1ccc(OCC(=O)Nc2cc(C(=O)O)cc(C(=O)O)c2)cc1 (configuration not stated) was read as TEAD-YAP inh 12, FBW7 activator 0, GPR151 activ -1 and MITF primary 8.
`N#CCOc1ccccc1/C=N/n1nnnc1N` gave TEAD-YAP inh 11, FBW7 activator 1.9*, GPR151 activ 1 and MITF primary 9.
Screening COc1ccccc1-n1cc(C(=O)N2CCCC(N3CCOCC3)C2)cn1 (configuration not stated) returned TEAD-YAP inh 0, FBW7 activator 0, GPR151 activ -2 and MITF primary -5.
CN(C)c1ccc(/C=N/NC(=O)/C=C\C(=O)O)cc1 was read as TEAD-YAP inh 11, FBW7 activator 0, GPR151 activ -1 and MITF primary -7.
`COc1ccc(C(Nc2ccccn2)c2ccc3cccnc3c2O)cc1OC` (configuration not stated) gave TEAD-YAP inh 70*, FBW7 activator -1, GPR151 activ 1 and MITF primary 37.
Screening O=C1CCCN1CCCNc1nc(NCCCN2CCCC2=O)c2ncn(CCN3CCCC3=O)c2n1 returned TEAD-YAP inh -9, FBW7 activator 0, GPR151 activ -2 and MITF primary 10.
For COc1ccccc1N1CCN(c2ncc(C(=O)Nc3cc(OC)c(OC)c(OC)c3)c3ccccc23)CC1 the results were TEAD-YAP inh 56*, FBW7 activator 0, GPR151 activ -1 and MITF primary 8.
`CC(C(=O)Nc1ccccc1)N1Cc2ccccc2C1=O` (configuration not stated) gave TEAD-YAP inh -10, FBW7 activator 0, GPR151 activ 1 and MITF primary -5.
Screening C/C(CC(=O)Nc1ccc(N(C)C)cc1)=N\NC(N)=S returned TEAD-YAP inh 1, FBW7 activator 0, GPR151 activ -1 and MITF primary -15.
Screening Brc1cc2c(cc1/C=N/Nc1ccccc1)OCO2 returned TEAD-YAP inh -2, FBW7 activator 0, GPR151 activ 1 and MITF primary -11.
Screening COC(=O)CNC(=O)c1sc2ncnc(N3CCN(c4ccccc4)CC3)c2c1C returned TEAD-YAP inh -7, FBW7 activator 1, GPR151 activ -1 and MITF primary -4.
For CCOC(=O)CSc1nnc(-c2c[nH]c3ccccc23)n1-c1cccc(OC)c1 the results were TEAD-YAP inh 2, FBW7 activator 0, GPR151 activ -1 and MITF primary -8.
CC(=O)N1CC(C)Sc2cc(S(=O)(=O)N3CCN(Cc4ccccc4)CC3)ccc21 (configuration not stated) was read as TEAD-YAP inh 49*, FBW7 activator 0, GPR151 activ 0 and MITF primary 14.
Screening CC(C)(C)C1CCC(OC(=O)Nc2ccc3ccccc3c2)CC1 (configuration not stated) returned TEAD-YAP inh 80*, FBW7 activator 0, GPR151 activ 1 and MITF primary -7.
For CCOc1ccc(C(=O)NC(=S)Nc2ccccn2)cc1 the results were TEAD-YAP inh 86*, FBW7 activator 1, GPR151 activ -8 and MITF primary 13.
Screening CCCc1nc2c(=O)n(C)c(=O)nc-2n(C)n1 returned TEAD-YAP inh 99*, FBW7 activator 0, GPR151 activ -4 and MITF primary -4.
Screening O=C(O)C1CCCCC1C(=O)Nc1ccc2c(c1)OCCO2 (configuration not stated) returned TEAD-YAP inh 62*, FBW7 activator 0, GPR151 activ -1 and MITF primary 19.
For N/C(=N\N=C\c1cccc([N+](=O)[O-])c1)c1ccccn1 the results were TEAD-YAP inh 43*, FBW7 activator 0, GPR151 activ -4 and MITF primary -2.
`CC(C)[C@@H](CO)Nc1ccc2ncc(-c3cccc(O)c3)n2n1` gave TEAD-YAP inh 39*, FBW7 activator 0, GPR151 activ -1 and MITF primary 18.
For Cc1ccc2nc(-c3ccc(N)cc3)oc2c1 the results were TEAD-YAP inh 66*, FBW7 activator 0, GPR151 activ -6 and MITF primary 4.
Screening CCc1cccc(OCC(=O)Nc2ccccc2C(=O)O)c1 returned TEAD-YAP inh -27, FBW7 activator 1, GPR151 activ -1 and MITF primary 9.
`CC(=O)N(/C=C1\Sc2ccccc2C1=O)c1ccc(C(=O)O)cc1` gave TEAD-YAP inh -5, FBW7 activator 0, GPR151 activ -4 and MITF primary 13.
`Cc1ccc(NC(=O)N(Cc2cc3cc4c(cc3[nH]c2=O)OCCO4)CC2CCCO2)cc1` (configuration not stated) gave TEAD-YAP inh 55*, FBW7 activator 0, GPR151 activ 1 and MITF primary 8.
Screening CCCNS(=O)(=O)c1ccc(F)c(C(=O)Nc2ccccc2CC)c1 returned TEAD-YAP inh 6, FBW7 activator 0, GPR151 activ 5 and MITF primary -10.
COc1ccc(Nc2cc(C)nc3ccc(OC)cc23)cc1 was read as TEAD-YAP inh 10, FBW7 activator 0, GPR151 activ -1 and MITF primary -1.
Screening Cc1ccc(C(=O)O)cc1NC(=O)c1cccc(C(=O)Nc2cc(C(=O)O)ccc2C)c1 returned TEAD-YAP inh 1, FBW7 activator 1, GPR151 activ -1 and MITF primary 14.
`O=C(COc1ccccc1)Nc1ccc(Oc2ccc3c(c2)C(=O)NC3=O)cc1` gave TEAD-YAP inh 51*, FBW7 activator 0, GPR151 activ -1 and MITF primary 8.
Cc1cc(OCCNCCN)ccc1C(C)C was read as TEAD-YAP inh 4, FBW7 activator 0, GPR151 activ -1 and MITF primary -7.
Screening CCOc1ccc(NC(=O)c2cccc(OC)c2)c([N+](=O)[O-])c1 returned TEAD-YAP inh 32*, FBW7 activator 0, GPR151 activ -3 and MITF primary 22.
For CCc1ccc(-n2c(C)cc(/C=N/NC(N)=O)c2C)cc1 the results were TEAD-YAP inh 6, FBW7 activator 0, GPR151 activ 1 and MITF primary 12.
N#CC1=C(N)Oc2c(sc3ccccc23)C1c1ccc(Cl)cc1Cl (configuration not stated) was read as TEAD-YAP inh -1, FBW7 activator 0, GPR151 activ 0 and MITF primary 6.
CN1CCN(CC(O)COc2cccc3ccccc23)CC1 (configuration not stated) was read as TEAD-YAP inh 10, FBW7 activator 0, GPR151 activ -1 and MITF primary 9.
For O=C(CN1C(=O)/C(=C\c2cccc(Cl)c2)Sc2ccccc21)NCc1cccnc1 the results were TEAD-YAP inh -7, FBW7 activator 0, GPR151 activ 0 and MITF primary 6.
`COc1ccc(CCNc2ncnc3c2nc(Nc2ccc(N4CCOCC4)cc2)n3C(C)C)cc1` gave TEAD-YAP inh 79*, FBW7 activator 0, GPR151 activ 4 and MITF primary 7.
`O=C(O)CCc1ccc(-c2cnn3c(N4CCC(O)CC4)ccnc23)cc1` gave TEAD-YAP inh 37*, FBW7 activator 0, GPR151 activ -1 and MITF primary 7.
